Legend:
Test in all cases: PBM binding z-score (relative to random genomic background probes); higher = stronger binding; sequences stand for … in GC…GCGATTGACAGCGTAGAATGAAGG
[1] = system: PPARg:RXRa DBDmut IVT, anti-RXR (DBD mutation: RXRa K156A/R161A, NR concentration 270 nM, RXRa partner concentration 90 nM)
In short: (§1)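 The probes on custom Agilent 4×180K protein-binding microarrays were double-stranded, with 34-nt variable regions bearing direct-repeat seeds, single-nucleotide variants, half-site ablations and random human genomic background sequences. Incubation lasted 1 h with ligand-free nuclear receptor dimers in PBS pH 7.4, 2% milk, 0.02% Triton X-100, 1 mM DTT, 0.2 mg/mL BSA and 0.4 mg/ml salmon testes DNA. Antibodies against each partner (one per run) detected bound dimers, and fluorescence scans were regression-normalized. Binding z-scores take the random background probes as reference.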

[2] = system: PPARg:RXRa IVT, anti-PPARg (NR concentration 270 nM, RXRa partner concentration 90 nM)
In short: as §1

[3] = system: PPARg DBDmut:RXRa IVT, anti-PPARg (DBD mutation: PPARg1 K132A/R137A, NR concentration 270 nM, RXRa partner concentration 90 nM)
In short: as §1

[4] = system: PPARg DBDmut IVT, anti-PPARg (DBD mutation: PPARg1 K132A/R137A, NR concentration 270 nM)
In short: as §1

[5] = system: PPARg homodimer (NR concentration 180 nM)
In short: as §1

[6] = system: PXR:RXRa (NR concentration 270 nM, RXRa partner concentration 90 nM)
In short: as §1

[7] = system: PXR homodimer (NR concentration 270 nM)
In short: as §1

[8] = system: RARa:RXR (NR concentration 270 nM, RXRa partner concentration 90 nM)
In short: as §1

[9] = system: RARa homodimer (NR concentration 270 nM)
In short: as §1

[10] = system: RARb:RXRa (NR concentration 270 nM, RXRa partner concentration 90 nM)
In short: as §1

[11] = system: RARb homodimer (NR concentration 270 nM)
In short: as §1

[12] = system: RARg:RXRa (NR concentration 270 nM, RXRa partner concentration 90 nM)
In short: as §1

[13] = system: RARg homodimer (NR concentration 270 nM)
In short: as §1

[14] = system: RXRa DBDmut IVT, anti-RXR (DBD mutation: RXRa K156A/R161A, NR concentration 90 nM)
In short: as §1

[15] = system: RXRa homodimer (NR concentration 180 nM)
In short: as §1

[16] = system: THRa:RXRa (NR concentration 90 nM, RXRa partner concentration 90 nM)
In short: as §1

[17] = system: THRa homodimer (NR concentration 90 nM)
In short: as §1

[18] = system: VDR homodimer (NR concentration 270 nM)
In short: as §1

| Sequence | PBM binding z-score [1] | PBM binding z-score [2] | PBM binding z-score [3] | PBM binding z-score [4] | PBM binding z-score [5] | PBM binding z-score [6] | PBM binding z-score [7] | PBM binding z-score [8] | PBM binding z-score [9] | PBM binding z-score [10] | PBM binding z-score [11] | PBM binding z-score [12] | PBM binding z-score [13] | PBM binding z-score [14] | PBM binding z-score [15] | PBM binding z-score [16] | PBM binding z-score [17] | PBM binding z-score [18] |
| --- | --- | --- | --- | --- | --- | --- | --- | --- | --- | --- | --- | --- | --- | --- | --- | --- | --- | --- |
| ACTATTAGTTGAGACGAGGGCAACCCATAGGTTG | 0.0223 | 0.455 | 0.5 | 0.77 | 0.831 | 1.31 | 0.412 | 0.966 | 0.536 | 1.07 | 1.45 | 0.739 | 0.903 | 0.366 | 0.748 | 2.42 | 0.54 | 0.783 |
| TCTGCTAGGTCAACGATGTTCAGCTAATCTGCTA | 4.36 | 4.43 | 0.0539 | 0.546 | 0.745 | 1.4 | -0.689 | 2 | -0.343 | 4.15 | 2.97 | 3.73 | 4.24 | 1.03 | 2.47 | 2.73 | 0.88 | -0.288 |
| AGAATGAGGTTATTAAGTTCAGGGAATTGCGGTC | 2.87 | 2.49 | 1.24 | 0.465 | 1.36 | 5.65 | 13.8 | 2.88 | 0.854 | 2.35 | 2.35 | 2.35 | 1.43 | 3.07 | 2.52 | 3.11 | 1.36 | 6.33 |
| CGAACTAGGGCATGAGTTGATAGCAAATGCCGAT | 7.01 | 6.1 | 1.05 | 0.0296 | -0.00514 | -0.191 | -0.257 | 0.155 | -0.133 | 1.12 | 0.222 | 0.852 | 0.834 | 0.394 | 0.388 | 0.0506 | -0.493 | 0.329 |
| AGAATAAGGTTATACGTAGATCAGGGAAGAAAGT | 2.81 | 1.19 | 1.32 | 1.1 | 0.729 | 1.03 | 0.578 | 1.66 | 0.976 | 1.64 | 0.925 | 1.78 | 1.25 | 1.2 | 1.89 | 2.41 | 0.789 | 0.657 |
| AGAATGAGGTTATACGTAGAACAGGGAAGAAAGT | 4 | 1.9 | 1.52 | 1.09 | 1.26 | 1.09 | 0.773 | 1.36 | -0.459 | 1.36 | 0.739 | 1.6 | 1.14 | 1.5 | 2.13 | 2.04 | 0.323 | 1.03 |
| ACTATTAGTTGAGACGAGGGCAACCGTTAGGTTG | 0.0606 | 0.467 | 0.0213 | 0.173 | 0.552 | 1.36 | 0.226 | 0.588 | -0.132 | 1.1 | 1.22 | 0.448 | 0.848 | 0.599 | 0.373 | 2.62 | 0.14 | 0.969 |
| TTACCAAGGTGAAAGGTCGTAGATGCACGCCTTG | 2.23 | 5.05 | 1.07 | 0.00894 | 2.17 | 4.04 | 0.0928 | 5.82 | -0.336 | 3.31 | 2.48 | 4.5 | 2.1 | -0.0824 | 6.49 | 3.42 | 0.581 | 0.0396 |
| ATACCAAGGTGATCGTGAGGTCGTGGATACTAAC | 0.55 | 1.38 | 0.414 | 0.297 | 1.2 | 2.53 | 0.492 | 3.03 | 0.48 | 1.65 | 1.77 | 2.71 | 0.919 | 0.217 | 2.04 | 3.62 | 2.99 | 1.78 |
| ATCTCTAGGTAAACAAGTTCAGTGAATGCCGAAC | 2.47 | 2.16 | 1.52 | 1.13 | 1.19 | 1.47 | 2.08 | 0.521 | 1.04 | 1.05 | 1.51 | 0.719 | 1.05 | 1.09 | 0.385 | 1.33 | 0.65 | 2.69 |
| ACAGACAGGTGAGTGAAGGTAGCTCAGCTGGACG | 0.722 | 0.62 | -0.147 | -1.08 | -0.296 | -0.618 | -0.525 | -0.193 | -0.484 | 0.202 | -0.151 | -0.00932 | 0.0793 | -0.355 | 0.135 | 0.263 | -0.539 | -0.688 |
| GCTCCGAGGACAAGGTCAGAGCTTTGTCCGTAGA | 0.525 | 0.632 | -1.51 | -1.01 | 0.305 | 1.55 | -0.543 | 1.76 | -0.762 | 3.33 | 3.24 | 3.01 | 3.47 | 1.05 | 2.25 | 3.55 | 2.3 | 0.674 |
| TCTGCTAGTTCAGTTGGTCAGCTAACGAGCTGCC | 0.762 | 0.394 | -0.505 | -0.636 | -1.77 | -0.0751 | -0.641 | -0.244 | -1.61 | 0.778 | 0.296 | -0.136 | 0.0684 | 0.659 | -0.391 | -0.312 | -0.718 | -0.523 |
| TCTATTAGTTGATTAGGGCAACCGGAACAGCGGA | 2.14 | 1.3 | 0.694 | 0.839 | 1.02 | 0.35 | 0.534 | 0.296 | 0.818 | 1.06 | 0.786 | 0.516 | 0.529 | 1.16 | 0.673 | 0.816 | 0.261 | 0.547 |
| TCTTGTAGATCAATGGAGGTTAAGAAAGTGCGCT | 2.04 | 1.57 | 0.0784 | 1.12 | -0.199 | 2.58 | 0.0457 | 1.16 | 0.49 | 0.504 | 0.785 | 0.419 | 0.147 | 0.79 | 0.919 | 2.03 | -0.299 | 0.227 |
| TAGCCTAGGTAAGATCGGGCCAGTATACGCTATA | -0.504 | -0.0138 | -2.06 | -1.02 | -0.948 | -0.638 | -0.73 | -0.261 | -1.46 | -1.22 | -0.638 | -0.26 | -0.321 | -1.17 | -0.364 | 1.37 | -0.927 | -0.857 |

From the supplement of paper PMC6555819
